Experimental data: the supplement of paper PMC10720658
± gives the standard deviation of the averaged measurements.

System: AEK1 (Tb927.3.2440)
Assay: percent reduction in TR-FRET probe signal relative to DMSO control; higher = stronger displacement of ATP-site probe (binding)
Settings: 1 µM; incubation time 1 h

Row | SMILES | percent reduction in TR-FRET probe signal [%]
1 | Cc1ccc(Nc2nccc(N(C)c3ccc4c(C)n(C)nc4c3)n2)cc1S(N)(=O)=O [Pazopanib] | 7.95 ± 16
2 | COc1ccc(C(=O)Nc2sc3c(c2C(N)=O)CCCC3)cc1OC | 1.85 ± 1.5
3 | Cc1cc(C(C)Nc2ccccc2)c2nc(N3CCOCC3)cc(=O)n2c1 (centres undefined) | -4.42 ± 15
4 | COc1cc(N2CCC(N3CCN(C)CC3)CC2)ccc1Nc1ncnc(Nc2ccccc2S(=O)(=O)C(C)C)n1 | -6.14 ± 6.2
5 | NC1(C(=O)N[C@@H](CCO)c2ccc(Cl)cc2)CCN(c2ncnc3[nH]ccc23)CC1 | 3.79 ± 1.4
6 | O=c1cc(N2CCOCC2)oc2c(-c3ccccc3)cccc12 | -4.66 ± 9.2
7 | C[C@H](Nc1ncnc2[nH]cnc12)c1cc2ccc(F)cc2nc1-c1ccccn1 | -3.52 ± 7.7
8 | CC(=O)c1c(C)c2cnc(Nc3ccc(N4CCNCC4)cn3)nc2n(C2CCCC2)c1=O.Cl | -16.8 ± 5.1
9 | O=C(O)CCC(=O)Nc1ccc(Br)cn1 [Bikinin] | -3.76 ± 0.8
10 | Cn1sc(=O)n(Cc2ccccc2)c1=O | -18.6 ± 15
11 | CO[C@@H](C(=O)N1Cc2[nH]nc(NC(=O)c3ccc(N4CCN(C)CC4)cc3)c2C1)c1ccccc1 | 24.2 ± 6.1
12 | CCC(=O)Nc1cccc(Oc2nc(Nc3ccc(N4CCN(C)CC4)cc3OC)ncc2Cl)c1 | -15.7 ± 6.4
13 | CS(=O)c1ccc(-c2nc(-c3ccc(F)cc3)c(-c3ccncc3)[nH]2)cc1 (centres undefined) | -6.83 ± 8.7
14 | Cc1ccc(NC(=O)c2cccc(C(C)(C)C#N)c2)cc1Nc1ccc2ncn(C)c(=O)c2c1 | -9.01 ± 3.1
